This note sets out measurements from the supplement of paper PMC12819154, “High-throughput peptide-centric local stability assay extends protein–ligand identification to membrane proteins, tissues and bacteria” (Nature Structural & Molecular Biology, 2025).
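Note: lysate desalted by size exclusion to strip endogenous ATP, peptide intensities built from DIA-NN precursor signals, and peptides missing any value discarded before comparison.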

In this assay the target is T1, UniProt P0AES0.
T1 sequence (whole entry): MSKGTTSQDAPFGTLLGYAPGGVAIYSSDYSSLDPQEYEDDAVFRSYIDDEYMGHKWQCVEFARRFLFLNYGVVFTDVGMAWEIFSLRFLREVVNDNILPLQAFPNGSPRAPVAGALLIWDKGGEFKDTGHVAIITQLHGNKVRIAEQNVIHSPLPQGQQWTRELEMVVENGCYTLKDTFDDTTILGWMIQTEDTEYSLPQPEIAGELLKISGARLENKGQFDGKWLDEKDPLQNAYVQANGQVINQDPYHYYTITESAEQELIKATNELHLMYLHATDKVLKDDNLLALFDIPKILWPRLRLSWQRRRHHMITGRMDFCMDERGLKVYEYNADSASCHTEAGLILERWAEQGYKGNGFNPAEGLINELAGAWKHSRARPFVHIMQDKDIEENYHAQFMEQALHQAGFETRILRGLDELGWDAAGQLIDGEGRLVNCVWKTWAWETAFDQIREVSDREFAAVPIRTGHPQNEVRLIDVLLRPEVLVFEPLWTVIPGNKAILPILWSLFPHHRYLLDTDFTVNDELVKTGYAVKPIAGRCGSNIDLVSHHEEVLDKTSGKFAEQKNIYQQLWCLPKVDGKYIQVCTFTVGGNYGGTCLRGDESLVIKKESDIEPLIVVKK
As to the kind of experiment: log2 fold change of tryptic peptide abundance, ligand vs vehicle (limited proteolysis) (log2 ratio); higher = more trypsin-susceptible (destabilized). Particulars: peptide sequence: TGYAVKPIAGR; peptide start residue: 528; ligand concentration: 5 mM; sample: E. coli desalted lysate; replicate design: treated before aliquoting. How it is done:
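HT-PELSA: desalted E. coli K-12 BW25113 lysate (with 12 mM MgCl2) incubated with 5 mM ATP (pH 7) or water for 30 min at 25 C, then a 4 min trypsin pulse at 22 C. Peptides were quantified by DIA-MS (4 replicates). Value is the peptide log2 fold change (treated/control); negative = stabilized. Scale: negative = ligand-stabilized region.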
Take `Nc1ncnc2c1ncn2[C@@H]1O[C@H](COP(=O)(O)OP(=O)(O)OP(=O)(O)O)[C@@H](O)[C@H]1O` [adenosine 5'-triphosphate]: the log2 fold change is -1.49.
